# Laboratory results reported in the supplement of paper PMC4466140.
# What was measured:
# Assay in all cases: SPOT peptide array binding signal intensity (averaged, normalized) (arbitrary units (background-subtracted, floor 0; scale differs between SH3 domains)); higher = stronger binding of the SH3 domain to the peptide
# AgAbp1 = target: AgAbp1
# Summary of the method: (§1)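 Cellulose membranes carried synthetic 15-mer peptides with cysteines swapped for serines. These were incubated overnight at 4°C with 10 μg/ml of GST-fused SH3 domains from four yeast species in TBS-based blocking buffer. Binding signal, detected with anti-GST antibody and quantified in Genespotter, is the normalized, background-subtracted spot intensity averaged over replicates, in arbitrary units specific to each domain.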
# AgBbc1 = target: AgBbc1
# Summary of the method: as §1
# AgBem1-D1 = target: AgBem1-D1
# Summary of the method: as §1
# AgBzz1-D1 = target: AgBzz1-D1
# Summary of the method: as §1
# AgBzz1-D2 = target: AgBzz1-D2
# Summary of the method: as §1
# AgCyk3 = target: AgCyk3
# Summary of the method: as §1
# AgFus1 = target: AgFus1
# Summary of the method: as §1
# AgHof1 = target: AgHof1
# Summary of the method: as §1
# AgHse1 = target: AgHse1
# Summary of the method: as §1
# AgLsb1 = target: AgLsb1
# Summary of the method: as §1
# AgLsb4 = target: AgLsb4
# Summary of the method: as §1
# AgMyo5 = target: AgMyo5
# Summary of the method: as §1
# AgNbp2 = target: AgNbp2
# Summary of the method: as §1
# AgRvs167 = target: AgRvs167
# Summary of the method: as §1
# AgSho1 = target: AgSho1
# Summary of the method: as §1
# AgSla1-D1-D2 = target: AgSla1-D1-D2
# Summary of the method: as §1
# AgSla1-D3 = target: AgSla1-D3
# Summary of the method: as §1
# CaAbp1-D1 = target: CaAbp1-D1
# Summary of the method: as §1
# CaAbp1-D2 = target: CaAbp1-D2
# Summary of the method: as §1
# CaBbc1 = target: CaBbc1
# Summary of the method: as §1
# CaBem1-D1 = target: CaBem1-D1
# Summary of the method: as §1
# CaBzz1-D1 = target: CaBzz1-D1
# Summary of the method: as §1
# CaBzz1-D2 = target: CaBzz1-D2
# Summary of the method: as §1
# CaCyk3 = target: CaCyk3
# Summary of the method: as §1
# CaFus1 = target: CaFus1
# Summary of the method: as §1
# CaHof1 = target: CaHof1
# Summary of the method: as §1
# CaHse1 = target: CaHse1
# Summary of the method: as §1
# CaLsb1 = target: CaLsb1
# Summary of the method: as §1
# CaLsb4 = target: CaLsb4
# Summary of the method: as §1
# CaMyo5 = target: CaMyo5
# Summary of the method: as §1
# CaNbp2 = target: CaNbp2
# Summary of the method: as §1
# CaRvs167 = target: CaRvs167
# Summary of the method: as §1
# CaRvs167-3 = target: CaRvs167-3
# Summary of the method: as §1
# CaSho1 = target: CaSho1
# Summary of the method: as §1
# CaSla1-D1-D2 = target: CaSla1-D1-D2
# Summary of the method: as §1
# CaSla1-D3 = target: CaSla1-D3
# Summary of the method: as §1
# ScAbp1 = target: ScAbp1
# Summary of the method: as §1
# ScBbc1 = target: ScBbc1
# Summary of the method: as §1
# ScBem1-D1 = target: ScBem1-D1
# Summary of the method: as §1
# ScBzz1-D1 = target: ScBzz1-D1
# Summary of the method: as §1
# ScBzz1-D2 = target: ScBzz1-D2
# Summary of the method: as §1
# ScCyk3 = target: ScCyk3
# Summary of the method: as §1
# ScFus1 = target: ScFus1
# Summary of the method: as §1
# ScHof1 = target: ScHof1
# Summary of the method: as §1
# ScHse1 = target: ScHse1
# Summary of the method: as §1
# ScLsb1 = target: ScLsb1
# Summary of the method: as §1
# ScLsb2 = target: ScLsb2
# Summary of the method: as §1
# ScLsb3 = target: ScLsb3
# Summary of the method: as §1
# ScLsb4 = target: ScLsb4
# Summary of the method: as §1
# ScMyo3 = target: ScMyo3
# Summary of the method: as §1
# ScMyo5 = target: ScMyo5
# Summary of the method: as §1
# ScNbp2 = target: ScNbp2
# Summary of the method: as §1
# ScPex13 = target: ScPex13
# Summary of the method: as §1
# ScRvs167 = target: ScRvs167
# Summary of the method: as §1
# ScSho1 = target: ScSho1
# Summary of the method: as §1
# ScSla1-D1-D2 = target: ScSla1-D1-D2
# Summary of the method: as §1
# ScSla1-D3 = target: ScSla1-D3
# Summary of the method: as §1
# SpAbp1-D1 = target: SpAbp1-D1
# Summary of the method: as §1
# SpBbc1 = target: SpBbc1
# Summary of the method: as §1
# SpBzz1-D1 = target: SpBzz1-D1
# Summary of the method: as §1
# SpBzz1-D2 = target: SpBzz1-D2
# Summary of the method: as §1
# SpCyk3 = target: SpCyk3
# Summary of the method: as §1
# SpHof1 = target: SpHof1
# Summary of the method: as §1
# SpHof1-2 = target: SpHof1-2
# Summary of the method: as §1
# SpHof1-3 = target: SpHof1-3
# Summary of the method: as §1
# SpHse1 = target: SpHse1
# Summary of the method: as §1
# SpLsb1 = target: SpLsb1
# Summary of the method: as §1
# SpLsb4 = target: SpLsb4
# Summary of the method: as §1
# SpMyo1 = target: SpMyo1
# Summary of the method: as §1
# SpNbp2 = target: SpNbp2
# Summary of the method: as §1
# SpPex13 = target: SpPex13
# Summary of the method: as §1
# SpRvs167 = target: SpRvs167
# Summary of the method: as §1
# SpSla1-D1-D2 = target: SpSla1-D1-D2
# Summary of the method: as §1
# SpSla1-D3 = target: SpSla1-D3
# Summary of the method: as §1
binder,measurement,setting,value
TKHKAPPPPPPTAET,SPOT peptide array binding signal intensity,AgAbp1,1
same,SPOT peptide array binding signal intensity,AgBbc1,≤ 0
same,SPOT peptide array binding signal intensity,AgBem1-D1,≤ 0
same,SPOT peptide array binding signal intensity,AgBzz1-D1,2000
same,SPOT peptide array binding signal intensity,AgBzz1-D2,338
same,SPOT peptide array binding signal intensity,AgCyk3,≤ 0
same,SPOT peptide array binding signal intensity,AgFus1,≤ 0
same,SPOT peptide array binding signal intensity,AgHof1,≤ 0
same,SPOT peptide array binding signal intensity,AgHse1,4
same,SPOT peptide array binding signal intensity,AgLsb1,≤ 0
same,SPOT peptide array binding signal intensity,AgLsb4,≤ 0
same,SPOT peptide array binding signal intensity,AgMyo5,21.8
same,SPOT peptide array binding signal intensity,AgNbp2,39.5
same,SPOT peptide array binding signal intensity,AgRvs167,4
same,SPOT peptide array binding signal intensity,AgSho1,≤ 0
same,SPOT peptide array binding signal intensity,AgSla1-D1-D2,3
same,SPOT peptide array binding signal intensity,AgSla1-D3,774
same,SPOT peptide array binding signal intensity,CaAbp1-D1,12
same,SPOT peptide array binding signal intensity,CaAbp1-D2,≤ 0
same,SPOT peptide array binding signal intensity,CaBbc1,≤ 0
same,SPOT peptide array binding signal intensity,CaBem1-D1,42.5
same,SPOT peptide array binding signal intensity,CaBzz1-D1,4620
same,SPOT peptide array binding signal intensity,CaBzz1-D2,3490
same,SPOT peptide array binding signal intensity,CaCyk3,1
same,SPOT peptide array binding signal intensity,CaFus1,4.5
same,SPOT peptide array binding signal intensity,CaHof1,1
same,SPOT peptide array binding signal intensity,CaHse1,5.5
same,SPOT peptide array binding signal intensity,CaLsb1,≤ 0
same,SPOT peptide array binding signal intensity,CaLsb4,≤ 0
same,SPOT peptide array binding signal intensity,CaMyo5,0.25
same,SPOT peptide array binding signal intensity,CaNbp2,≤ 0
same,SPOT peptide array binding signal intensity,CaRvs167,≤ 0
same,SPOT peptide array binding signal intensity,CaRvs167-3,4
same,SPOT peptide array binding signal intensity,CaSho1,≤ 0
same,SPOT peptide array binding signal intensity,CaSla1-D1-D2,6.5
same,SPOT peptide array binding signal intensity,CaSla1-D3,≤ 0
same,SPOT peptide array binding signal intensity,ScAbp1,1.5
same,SPOT peptide array binding signal intensity,ScBbc1,≤ 0
same,SPOT peptide array binding signal intensity,ScBem1-D1,3
same,SPOT peptide array binding signal intensity,ScBzz1-D1,5910
same,SPOT peptide array binding signal intensity,ScBzz1-D2,5
same,SPOT peptide array binding signal intensity,ScCyk3,≤ 0
same,SPOT peptide array binding signal intensity,ScFus1,18
same,SPOT peptide array binding signal intensity,ScHof1,≤ 0
same,SPOT peptide array binding signal intensity,ScHse1,≤ 0
same,SPOT peptide array binding signal intensity,ScLsb1,0.25
same,SPOT peptide array binding signal intensity,ScLsb2,≤ 0
same,SPOT peptide array binding signal intensity,ScLsb3,≤ 0
same,SPOT peptide array binding signal intensity,ScLsb4,≤ 0
same,SPOT peptide array binding signal intensity,ScMyo3,160
same,SPOT peptide array binding signal intensity,ScMyo5,112
same,SPOT peptide array binding signal intensity,ScNbp2,3.5
same,SPOT peptide array binding signal intensity,ScPex13,0.75
same,SPOT peptide array binding signal intensity,ScRvs167,1.5
same,SPOT peptide array binding signal intensity,ScSho1,2.5
same,SPOT peptide array binding signal intensity,ScSla1-D1-D2,≤ 0
same,SPOT peptide array binding signal intensity,ScSla1-D3,4
same,SPOT peptide array binding signal intensity,SpAbp1-D1,≤ 0
same,SPOT peptide array binding signal intensity,SpBbc1,2
same,SPOT peptide array binding signal intensity,SpBzz1-D1,240
same,SPOT peptide array binding signal intensity,SpBzz1-D2,6.25
same,SPOT peptide array binding signal intensity,SpCyk3,0.5
same,SPOT peptide array binding signal intensity,SpHof1,1
same,SPOT peptide array binding signal intensity,SpHof1-2,≤ 0
same,SPOT peptide array binding signal intensity,SpHof1-3,≤ 0
same,SPOT peptide array binding signal intensity,SpHse1,≤ 0
same,SPOT peptide array binding signal intensity,SpLsb1,0.5
same,SPOT peptide array binding signal intensity,SpLsb4,≤ 0
same,SPOT peptide array binding signal intensity,SpMyo1,215
same,SPOT peptide array binding signal intensity,SpNbp2,14.5
same,SPOT peptide array binding signal intensity,SpPex13,≤ 0
same,SPOT peptide array binding signal intensity,SpRvs167,≤ 0
same,SPOT peptide array binding signal intensity,SpSla1-D1-D2,2
same,SPOT peptide array binding signal intensity,SpSla1-D3,1
